Structures can show the parent of a compound that is named as a salt. About 130 (2.5%) of roughly 5,300 compounds showed an effect of 50% or more. The full list was thinned out, with strong results kept by preference.
System: M. mycetomatis strain mm55
Conditions: primary screen, metabolic activity vs growth control; 96 h, 2 µM; inhibitor

SMILES	% viability [%]
CC(C)=CCC/C(C)=C/CC/C(C)=C/C=C/C(C)=C/C(=O)O [ONC0000885, peretinoin]	65.8
CC(C)N1CCN(c2ccc(OC[C@@H]3CO[C@@](Cn4cncn4)(c4ccc(Cl)cc4Cl)O3)cc2)CC1 [ONC0002390, terconazole]	66.82
CCN1CCC(n2cc(CNc3cc(Cl)c4ncc(C#N)c(Nc5ccc(F)c(Cl)c5)c4c3)nn2)CC1 [ONC0002075, cot inhibitor2]	82.04
COc1cc(N2CCN(C(C)=O)CC2)ccc1Nc1ncc(Cl)c(Nc2ccc(N3CCN(C(C)=O)CC3)cc2OC)n1 [ONC0003574, krca0008]	122
CC(=O)N1CCN(c2ccc(OCC3COC(Cn4ccnc4)(c4ccc(Cl)cc4Cl)O3)cc2)CC1 (stereo not drawn) [Ketoconazole]	1.788
CCCC[P+](CCCC)(CCCC)Cc1ccc(NC(=O)[C@H](Cc2ccc3ccccc3c2)N=C(NC2CCCCC2)NC2CCCCC2)cc1 [ONC0000223, win64338]	62.1
CCC(=O)O[C@@H](OP(=O)(CCCCc1ccccc1)CC(=O)N1C[C@H](C2CCCCC2)C[C@H]1C(=O)O)C(C)C (stereo partly drawn) [ONC0005007, fosinopril sodium monopril]	152.1
CCC(C)n1ncn(-c2ccc(N3CCN(c4ccc(OCC5COC(Cn6cncn6)(c6ccc(Cl)cc6Cl)O5)cc4)CC3)cc2)c1=O (stereo not drawn) [Itraconazole hydrochloride]	4.9
N#Cc1cnc2cnc(NCc3cccnc3)cc2c1Nc1ccc(F)c(Cl)c1 [ONC0001337, tcs7006]	78.74
CCN(CC)S(=O)(=O)c1ccc(C(=O)O)cc1 [ONC0004305, etebenecid]	97.53
CC[C@@H]([C@H](C)O)n1ncn(-c2ccc(N3CCN(c4ccc(OC[C@@H]5CO[C@@](Cn6cncn6)(c6ccc(F)cc6F)C5)cc4)CC3)cc2)c1=O [Posaconazole]	0.7626
Nc1ncnc2c1ncn2[C@@H]1O[C@H](CO)C[C@H]1O [ONC0003004, cordycepin]	108
C=CC(=O)[O-].[Na+] [ONC0002646, sodium acrylate]	77.54
COc1ccccc1N1CCN(CCN2C(=O)CC3(CCCC3)CC2=O)CC1 [ONC0002563, bmy7378]	52.22
O=C(O)c1ccc(OCCn2ccnc2)cc1 [ONC0003331, dazoxiben]	112.5
CCCN(CCC)CCc1ccc(OC)c(OCCc2ccccc2)c1 [ONC0000866, ne100]	62.29
O=C(CCCN1CCC(n2c(O)nc3ccccc32)CC1)c1ccc(F)cc1 [ONC0002014, benperidol]	79.93
CN[C@@H](C)C(=O)N[C@H]1CCCC[C@H]2CCC(C(=O)N[C@@H](c3ccccc3)c3cn(CCCCc4ccc(CCCCn5cc([C@@H](NC(=O)[C@@H]6CC[C@@H]7CCCC[C@H](NC(=O)[C@H](C)NC)C(=O)N76)c6ccccc6)nn5)cc4)nn3)N2C1=O (stereo partly drawn) [ONC0003931, sm164]	63.69
N[C@@H]1CON=C1O [ONC0000314, cycloserine d]	88.4
CSc1ccccc1Nc1nc(N2CCNCC2)nc2c(NCC3CC3)ncnc12.Cl [ONC0001097, khkin1 hydrochloride]	76.94
CC(NC(=O)CCc1nc(=O)c2ccccc2[nH]1)c1ccccc1 (stereo not drawn) [ONC0005174, me0328]	117.9
N[C@@H]1C[C@H]1c1ccccc1 (racemic) [ONC0000562, tranylcypromine sulfate]	104.4
CC(C)c1ccc2c(c1)CC[C@H]1[C@](C)(CN)CCC[C@]21C [ONC0000210, lylamine]	63.87
N#Cc1cnc2c(Cl)cc(NCc3cn(CCN4CCCCCC4)nn3)cc2c1Nc1ccc(F)c(Cl)c1 [ONC0000779, cot inhibitor1]	49.03
COc1ccccc1CC(=N)N1C[C@@H]2C(=O)CCC(c3ccccc3)(c3ccccc3)[C@@H]2C1 [ONC0001413, rp67580]	48.12
Nc1ncnc2c1ncn2[C@H]1CC[C@@H](CO)O1 [ONC0003689, 23dideoxyadenosine]	49.81
O=P(O)(O)C(O)(Cc1cnc2ccccn12)P(=O)(O)O [ONC0000278, minodronic acid hydrate]	88.21
C[C@@H]1O[C@@]2(CS1)CN1CCC2CC1.C[C@H]1O[C@]2(CS1)CN1CCC2CC1.Cl [ONC0002680, cevimeline]	67.14
O=c1[nH]cnc2c1ncn2[C@H]1CC[C@@H](CO)O1 [ONC0004781, didanosine videx]	107
NC(CC(F)C(=O)O)C(=O)O (stereo not drawn) [ONC0003677, 4fluorodlglutamic acid]	63.49

Source: PMC12670160, “A drug-repurposing screen of FDA- and EMA-approved drugs identifies two NF-κB inhibitors active against eumycetoma” (Journal of Antimicrobial Chemotherapy, 2025)
